HUVEC tox TNFa – cytotoxicity in TNFa-stimulated HUVEC, primary screen, cytotoxicity control for VCAM1 expression modulator project, imaging, Hoechst nuclei count; HUVEC TNFalpha-stimulated, Hoechst cell count; cell count reduction, % at 2 µM; 0.17% of 93,000 active; AID 848, 2007;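 active = cell count reduction exceeding the screen mean by over 5 SD, scaled to untreated wells per plate, cut at about 78% in these data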;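 also: cells counted after 24 h of TNF alpha exposure following the 1 h pretreatment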
VCAM1 TNFa inh – inhibitors of TNFa-induced VCAM1 expression, primary screen, imaging, HUVEC, TNFa stimulus, immunofluorescence. HUVEC TNFa-induced VCAM-1 immunofluorescence, high-content imaging. inhibition, % at 2 µM. 0.48% of 95,000 active;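 active = inhibition above the batch mean plus 3 SD, with images confirmed as a hit by eye, cut at about 37% in these data; inconclusive = inhibition above that limit but hit not confirmed in images; inactive = inhibition not above that limit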
F-actin modifier – modifiers of F-actin cytoskeleton organization, primary screen, imaging, HUVEC, phalloidin staining, high-content imaging. 0.18% of 91,000 active. inhibition, % at 2 µM. HUVEC TNFa F-actin phalloidin imaging;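 active = inhibition above the batch mean plus 3 SD and confirmed as a hit by visual image inspection, cut at about 30% in these data, passing the limit was not always enough; inconclusive = above the inhibition threshold but rejected on visual inspection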
E-sel TNF inh – E-selectin induction blockers in HUVEC – imaging, immunofluorescence, high content, primary screen | HUVEC TNFa-induced E-selectin immunofluorescence | inhibition, % at 2 µM | 0.71% of 120,000 active | AID 1246, 2008;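 active = inhibition above the batch mean plus 3 SD, and confirmed as a hit on visual image review, cut at about 43% in these data; inconclusive = passes the inhibition cutoff but fails visual image review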
Each line names hits and unclear results; the compound was inactive in the other large screens. Compounds with a hit are over-represented: about 1% of the library has one in this group of screens.

O=S(=O)(Cc1ccccc1Cl)N1CCN(Cc2ccc3c(c2)OCO3)CC1	F-actin modifier 47.3
O=C(NC(CC(=O)N1CCN(c2ccc([N+](=O)[O-])cc2)CC1)c1ccccc1)c1ccccc1Cl (centres undefined)	none (no result: HUVEC tox TNFa, VCAM1 TNFa inh, F-actin modifier)
COc1ccccc1C(=O)Nc1ccc2c(c1)nc(CN1CCN(C(C)=O)CC1)n2C	VCAM1 TNFa inh 90.2
Cc1cc(NC(=O)NC(=O)c2cccc(OC(F)(F)C(F)F)c2)n[nH]1	VCAM1 TNFa inh 91.4
COc1ccccc1Cc1nc(-c2ccncc2)no1	E-sel TNF inh 77.3 (no result: HUVEC tox TNFa, VCAM1 TNFa inh, F-actin modifier)
O=C(c1cc([N+](=O)[O-])ccc1Cl)N1c2ccccc2Sc2ccccc21	none (no result: HUVEC tox TNFa, VCAM1 TNFa inh, F-actin modifier)
CC(=O)Nc1c(N)c2ccccc2oc1=O	none (no result: HUVEC tox TNFa, VCAM1 TNFa inh, F-actin modifier)
Cc1ccc(C(=O)OCC(=O)N2CCc3ccccc32)cc1	none
Cc1ccc2cccc(Oc3ncnc4scc(-c5ccccc5)c34)c2n1	none (no result: HUVEC tox TNFa, VCAM1 TNFa inh, F-actin modifier)
CCN(c1ccccc1)S(=O)(=O)c1ccc(C(=O)NCC(c2cccs2)N(C)C)cc1 (centres undefined)	none (no result: HUVEC tox TNFa, VCAM1 TNFa inh, F-actin modifier)
Cc1ccc(N2C(=O)C3C4C=CC(CNC(=S)Nc5ccc(F)cc5)(O4)C3C2=O)cc1 (centres undefined)	E-sel TNF inh 68.1 (no result: HUVEC tox TNFa, VCAM1 TNFa inh, F-actin modifier)
Cc1occc1-c1nnc(SCC(=O)Nc2ccccc2)n1CCc1ccccc1	none
Cc1ccccc1-n1ccnc1SCC(=O)O	E-sel TNF inh 65.1
OCCNCC(O)Cn1ccc2ccccc21 (centres undefined)	VCAM1 TNFa inh 100.0 (no result: HUVEC tox TNFa, F-actin modifier)
CC(C)(C)NC(=O)NC(=O)CSc1ncn[nH]1	E-sel TNF inh 99.8 (no result: HUVEC tox TNFa, VCAM1 TNFa inh, F-actin modifier)
CCCCNC(=O)C1CC(c2cccc([N+](=O)[O-])c2)=NO1 (centres undefined)	none
C/C(=N\NC(=O)c1cccc(C)c1)c1ccc(N2CCOCC2)cc1	E-sel TNF inh 99.8
CNC(=S)N/N=C(\C)c1ccc(N2CCOCC2)cc1	none (no result: HUVEC tox TNFa, VCAM1 TNFa inh, F-actin modifier)
Cc1c(NC(=S)NC(=O)C2CCCCC2)c(=O)n(-c2ccccc2)n1C	none (no result: HUVEC tox TNFa, VCAM1 TNFa inh, F-actin modifier)
CCOC(=O)C(C)Oc1cccc2c(=O)n(CC(=O)Nc3ccc4c(c3)OCCO4)ccc12 (centres undefined)	none (no result: E-sel TNF inh)
O=C(CNS(=O)(=O)c1ccc2ccccc2c1)OCc1nnc(-c2ccccc2)o1	none (no result: E-sel TNF inh)
CC(=O)NC(=S)Nc1cccc(S(=O)(=O)NC2=NCCC2)c1	none (no result: HUVEC tox TNFa, VCAM1 TNFa inh, F-actin modifier)
CCC(C)(C)NC(=O)Cc1ccc(OC)c(OC)c1	none
O=C(OCn1ncc(Br)c(Br)c1=O)c1c(F)cccc1F	VCAM1 TNFa inh 73.8
COc1cccc(C(=O)Nc2c(C)n[nH]c2C)c1	none (no result: E-sel TNF inh)
CCCC(C)NCC(=O)Nc1ccccc1-c1ccccc1 (centres undefined)	none
CCC(C)(C)NC(=O)CN(C(=O)c1snc(C(N)=O)c1N)c1ccc(OC)c(OC)c1	E-sel TNF inh 76.2
Cn1nc(C(=O)OCC(=O)N2CCc3ccccc32)c2ccccc2c1=O	HUVEC tox TNFa 88.0, VCAM1 TNFa inh 77.0 (no result: E-sel TNF inh)
CCN(CC)c1ccc(C2=NNC(=O)CC2C)cc1[N+](=O)[O-] (centres undefined)	VCAM1 TNFa inh 78.2
N#CC1=C(N)Oc2c(ccc3ccccc23)C1c1cccs1 (centres undefined)	VCAM1 TNFa inh 79.6
CC(NC(=O)c1ccco1)C(=O)N1CCc2ccccc2C1 (centres undefined)	none
CN(C)c1ccc(C(=O)c2ccc(N(C)C)c3ccccc23)cc1	HUVEC tox TNFa 83.6, VCAM1 TNFa inh 98.9
COc1ccc(C(=O)Nc2ccc3oc(Cc4ccc(Cl)cc4)nc3c2)cc1OC	none
COC(=O)C1=C(C)N(c2cccc(C)c2)C(=O)/C1=C\c1cccs1	none
NC(=O)CNC(=O)[C@@H]1CC2(CC(c3ccc(Cl)cc3)=NO2)CN1C(=O)c1ccc(Br)cc1 (some centres undefined)	none
O=c1cc(CO)oc(C(Nc2ccccn2)c2ccccc2F)c1O (centres undefined)	E-sel TNF inh 68.0
COc1ccc(C(=O)c2ccc(N(C)C)cc2)c(OC)c1	none (no result: E-sel TNF inh)
Cc1cccc(N2CCN(C(=O)COc3ccc4c(c3)CCC4)CC2)c1C	none (no result: HUVEC tox TNFa, VCAM1 TNFa inh, F-actin modifier)
CC(OC(=O)c1nn(C(C)C)c(=O)c2ccccc12)C(=O)Nc1ncc(Cl)cc1Cl (centres undefined)	none (no result: HUVEC tox TNFa, VCAM1 TNFa inh, F-actin modifier)
O=C(CNS(=O)(=O)c1ccccc1)Nc1ccc(C(F)(F)F)cc1	none
N#CC1=C(N)Oc2cc(O)ccc2C1c1cccs1 (centres undefined)	none
COc1ccc(-c2csc3ncnc(Oc4cccc5ccc(C)nc45)c23)cc1	E-sel TNF inh 89.1 (no result: HUVEC tox TNFa, VCAM1 TNFa inh, F-actin modifier)
O=C(CCn1c(=O)oc2ccccc21)N1CCN(c2ccccc2F)CC1	HUVEC tox TNFa 80.4 (no result: E-sel TNF inh)
Cc1nonc1OCCn1c([N+](=O)[O-])cnc1C	none (no result: HUVEC tox TNFa, VCAM1 TNFa inh, F-actin modifier)
CCOC(=O)C(C)Oc1cccc2c(=O)n(CC(=O)Nc3cccc(OC)c3)ccc12 (centres undefined)	E-sel TNF inh 66.7
Cc1cc(CNC(=O)C(C)Cc2ccccc2)nn1C (centres undefined)	none (no result: HUVEC tox TNFa, VCAM1 TNFa inh, F-actin modifier)
O=C(Nc1ccccc1Cl)ON=C1c2ccccc2-c2ccccc21	none
CCCCCCOC(=O)/C=C/c1c(C)[nH]c(=O)[nH]c1=O	E-sel TNF inh 74.0
O=C(CCn1c(=O)oc2ccccc21)N1CCN(C(c2ccccc2)c2ccccc2)CC1	none (no result: E-sel TNF inh)
COC(=O)C1=NN(c2cccc(C)c2)C2C(=O)N(c3ccccc3OC)C(=O)C12 (centres undefined)	E-sel TNF inh 73.5 (no result: HUVEC tox TNFa, VCAM1 TNFa inh, F-actin modifier)
COc1ccc(-c2cc3ccc(OCc4nn[nH]n4)cc3oc2=O)cc1OC	VCAM1 TNFa inh 50.6
CCOc1ccc(NCc2nc3ccccc3n2CCOc2ccccc2)cc1	E-sel TNF inh 92.3 (no result: HUVEC tox TNFa, VCAM1 TNFa inh, F-actin modifier)
CCOc1cc(/C=N/NC(=S)Nc2ccccc2C(F)(F)F)ccc1OCC(=O)N1CCOCC1	none (no result: HUVEC tox TNFa, VCAM1 TNFa inh, F-actin modifier)
CCCOc1ccc(C(=O)NCC(c2cccs2)N(C)C)cc1 (centres undefined)	E-sel TNF inh 94.0 (no result: HUVEC tox TNFa, VCAM1 TNFa inh, F-actin modifier)
O=C(NCc1ccco1)C1CC(c2cccc([N+](=O)[O-])c2)=NO1 (centres undefined)	E-sel TNF inh 100.0
COc1ccc(-c2cc(C(F)(F)F)n3ncc(C(=O)Nc4c(C)n(C)n(-c5ccccc5)c4=O)c3n2)cc1	none (no result: HUVEC tox TNFa, VCAM1 TNFa inh, F-actin modifier)
Cc1cc(/C=C2\SC(=Nc3ccc(F)cc3)NC2=O)c(C)n1-c1ccc(S(N)(=O)=O)cc1	F-actin modifier 31.4
Cc1cc2oc(=O)cc(CN3CCN(S(=O)(=O)c4cccs4)CC3)c2cc1C	none (no result: HUVEC tox TNFa, VCAM1 TNFa inh, F-actin modifier)
CCOC(=O)c1cccc(NC(=O)CSc2nnc(-c3ccoc3C)n2CCOC)c1	HUVEC tox TNFa 90.9, E-sel TNF inh 100.0
CC(=O)N1CCN(Cc2nc3cc(NC(=O)c4ccccc4)ccc3n2C)CC1	none
COc1cc(C(=O)Nc2ccc3c(c2)C(=O)c2ccccc2C3=O)cc(OC)c1OC	E-sel TNF inh 63.6 (no result: HUVEC tox TNFa, VCAM1 TNFa inh, F-actin modifier)
CCOC(=O)C(C)Oc1cccc2c(=O)n(CC(=O)NCc3ccc4c(c3)OCO4)ccc12 (centres undefined)	HUVEC tox TNFa 94.1, F-actin modifier inconclusive (no result: E-sel TNF inh)
CC1CC(=O)NN=C1c1ccc(N(C)C)c([N+](=O)[O-])c1 (centres undefined)	none
O=C1CC(c2ccccc2)Cc2nc3ncnn3cc21 (centres undefined)	VCAM1 TNFa inh 59.8

Assay outcomes (PubChem BioAssay)
